The source holds several records for some structures; these can differ, active in one and inactive in another. Activity calls are given as the source filed them. How the source made its calls: active means hit-call score of the fitted dose curve at least 0.9, where 1 is the maximum; inactive means score below 0.9.
assay: CCTE_Shafer_MEA_acute_burst_percentage_std: CCTE's Neural Acute Assay for Standard Deviation of Burst Percentage, Shafer Lab (AID 2284018);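 further: fitted in the negative direction so actives lower burst percentage SD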
Method: CCTE_Shafer_MEA_acute assay is conducted using Axion Biosystems 48 well microelectrode array (MEA) plates and Maestro recording system. Each well of the MEA plate contains a grid of 16 microelectrodes embedded in the culture surface. Electrically active cells, such as neurons, can be cultured over the electrodes, and electrical activity in these cells can be recorded extracellularly. The spontaneous firing of neurons is captured from each electrode on a microsecond timescale providing both temporally and spatially precise data. […] The CCTE_Shafer_MEA_acute assay uses primary cultures of rat cortical neurons. As these cultures mature over time, neural networks develop functional activity and form cohesive networks in which electrical activity can be highly coordinated. Baseline 40-minute recordings are made on days post-plating 13 or 15, followed by a secondary 40-minute recording after chemical exposure.CCTE_Shafer_MEA_acute_burst_percentage_std is a component of the CCTE_Shafer_MEA_acute assay. It measures the percentage of spikes (action potential firing) in a single-electrode burst (temporally-clustered groups of spikes) as the number of spikes in bursts divided by the total number of spikes during a recording in a microelectrode array (MEA) using Axion Biosystems Maestro 768 channel amplifier with the AxIS adaptive spike detector. The standard deviation of the burst percentages across electrodes is calculated to report a well-level value. The recordings before and after chemical treatment are used to calculate a percent change in the standard deviation of the burst percentage in each well.Data from the assay component CCTE_Shafer_MEA_acute_burst_percentage_std was analyzed into 1 assay endpoint. This assay endpoint, CCTE_Shafer_MEA_acute_burst_percentage_std, was analyzed in the negative analysis fitting direction relative to DMSO as the negative control and baseline of activity. Using a type of functional reporter, gain or loss-of-signal activity can be used to understand electrical activity.
Spontaneous activity in the cortical cultures was recorded using an Axion Biosystems Maestro 768 channel amplifier and Axion Integrated Studios (AxIS) v1.8 (or later) software. The amplifier recorded from all channels simultaneously (gain = 1200 x; sampling rate = 12.5 kHz/channel): raw signals were filtered with a Butterworth band-pass filter (300-5000 Hz), which filters out slower local field potentials leaving only fast potentials, i.e., "spikes", arising from extracellular currents associated with action potentials (Pine 2006; Wheeler and Nam 2011). On-line spike detection of filtered signals was conducted with the AxIS adaptive spike detector, using a threshold of 8x the root mean squared (rms) noise on each channel. Any electrodes with rms noise levels greater than 5 uV were grounded (e.g., no data were recorded). Once grounded, an electrode was grounded for the duration of the experiment. All recordings were conducted at 37 C. Wells were deemed usable if on the day of the exposure >/= 10 electrodes were active (defined as >/= 5 spikes/min). On DIV 13 or 15, a minimum of three wells from one cortical culture preparation were treated with each compound (0.03-40 uM). Prior to recording baseline activity, each mwMEA plate was placed in the Maestro at 37 C and allowed to sit for 20 min while firing rates stabilized. Baseline activity (40 min) was recorded before the addition of each compound. An additional 40 min of spontaneous activity was recorded in the presence of each compound. Changes in network parameters relative to baseline were assessed following compound treatment.

SMILES	AC50	outcome
CCCN(C1CCN(C(=O)C2CCNCC2)CC1)[C@@H]1CCc2ccc(OC)cc2C1	33.1 µM (active)	–
O=P(OC(CCl)CCl)(OC(CCl)CCl)OC(CCl)CCl	31.6 µM (active)	inactive
Cn1c(=O)c2c(ncn2C)n(C)c1=O	20 µM (active)	–
O=C(O)c1cc(N=Nc2ccc(S(=O)(=O)Nc3ccccn3)cc2)ccc1O	–	inactive
Cc1[nH]cnc1C[C@H]1CCc2c(C)c3ccccc3n2C1=O	–	inactive
COc1ccc2sc(C(=O)Nc3nnn[nH]3)c(OC(C)C)c2c1	–	inactive
On1ccccc1=S	–	inactive
CCCCCCCCCCCCc1ccccc1	–	inactive
CCC(C)(C)C(=O)O[C@H]1C[C@@H](C)C=C2C=C[C@H](C)[C@H](CC[C@@H]3C[C@@H](O)CC(=O)O3)[C@H]21	–	inactive
CCCCC(CC)COC(=O)CCCCCCCCC(=O)OCC(CC)CCCC (centres undefined)	–	inactive
CC[C@H]1OC(=O)[C@H](C)[C@@H](O[C@H]2C[C@@](C)(OC)[C@@H](O)[C@H](C)O2)[C@H](C)[C@@H](O[C@@H]2O[C@H](C)C[C@H](N(C)C)[C@H]2O)[C@](C)(O)C[C@@H](C)C(=O)[C@H](C)[C@@H](O)[C@]1(C)O	–	inactive
COc1cccc(-c2ccc(/C=C\CN3CCCCCC3)cc2Cl)c1	–	inactive
Cn1cnc([N+](=O)[O-])c1Sc1ncnc2nc[nH]c12	–	inactive
CCOC(=O)c1ccc(C2CCC(NC[C@H](O)COc3ccc(O)c(NS(C)(=O)=O)c3)CC2)cc1 (some centres undefined)	–	inactive
O=C(O)CCN(C1(C(=O)NO)CCCC1)S(=O)(=O)c1ccc(Oc2ccc(F)cc2)cc1	–	inactive
CC[C@H]1CC[C@H](NCc2cc3c(cc2OC)[C@H]2C[C@H]2C(=O)N3C)[C@H](c2ccccc2)N1	–	inactive
CC(C)=CCCC(C)=CC=O	–	inactive
CCCCCCc1ccc(O)cc1O	27.8 µM (active)	–
